Test system: XIP peptide (Xip251-270)
Test: compounds binding XIP fragment 251-270 – biochemical, small-molecule microarray, fluorescence 635/667 nm, 0.5 µg/mL protein, primary screen (AID 1183)
Conditions: fluorescence 635 nm, higher = more signal

Structure (SMILES)	composite z-score
C=CCC(OC(C)=O)[C@@H]1[C@@H](N(Cc2ccc(-c3ccccc3)cc2)C(=O)c2cccc3ccccc23)c2cc(OCCCO)ccc2N1C(=O)c1ccc2ccccc2c1 (some centres undefined)	-0.0461
Cc1ccc(S[C@]2(C(=O)NCCN3CCOCC3)CC(=O)N(C3CCCCC3)[C@@H]2c2ccc(CO)cc2I)cc1	0.657
CCOC(=O)C[C@H]1[C@H](OC(=O)c2cc3ccccc3oc2=O)[C@@H](NC(=O)C2CCCCC2)c2cc(OCCCO)ccc2N1C(=O)Cc1ccc(OC)cc1	0.0439
CC(=O)n1cc(C(O)C2C=CC3C(=O)N(c4ccccc4)C(=O)C3N2Nc2ccccc2F)c2ccccc21 (centres undefined)	0.752
NC(=O)NCC#Cc1ccc2c(c1)[C@]1(C(=O)N2)[C@H](C(=O)Nc2nc3ccccc3s2)[C@H]2C(=O)O[C@H](c3ccccc3)[C@H](c3ccccc3)N2[C@@H]1c1ccc(OCCO)cc1	-0.913
[N-]=[N+]=Nc1ccccc1[C@@H]1OC(c2ccc(OCCCO)cc2)=N[C@]1(Cc1ccccc1)C(N)=O	0.0246
NC(=O)NCC#Cc1ccc2c(c1)[C@]1(C(=O)N2)[C@H](C(=O)N2CCCCCCC2)[C@H]2C(=O)O[C@H](c3ccccc3)[C@H](c3ccccc3)N2[C@@H]1c1ccc(O)cc1	0.833
COC(=O)C1=CC(CCCO)=CC(C2CC2)N(Cc2cccc(OC(F)(F)F)c2)C=C1C(=O)OC (centres undefined)	0.668
COCCOC(=O)N1C(=O)[C@@]2(c3cc(C#CC4(O)CCCCCC4)ccc31)[C@H](c1ccc(OCCO)cc1)N1[C@H](c3ccccc3)[C@H](c3ccccc3)OC(=O)[C@H]1[C@@H]2C(=O)N1CCCCCCC1	0.743

Test system: not listed separately
Test: blood-stage malaria parasite viability loss – strain 3D7, DAPI fluorescence, 100 nL, primary screen (AID 1184);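 further: parasites grown inside human red blood cells in medium with human serum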
Conditions: P. falciparum 3D7 growth, 3 d, higher = more signal

Structure (SMILES)	z-score
C=C(CCCC)C(=O)CC[C@H](OC(C)=O)c1ccccc1OCCO	-2.52
O=C1O[C@H](c2ccccc2)[C@H](c2ccccc2)N2[C@H]1[C@@H](C(=O)N1CCN(c3ncccn3)CC1)[C@]1(C(=O)Nc3ccccc31)[C@H]2c1ccc(O)cc1	-0.976
CO[C@H]1O[C@H](CO)[C@@H](OC(=O)Nc2ccccc2)[C@@H]2OC(=O)[C@H](Cc3ccccc3)C/C=C/C[C@@H](Cc3ccccc3)C(=O)O[C@@H]12	-1.42
C=CCNC(=O)[C@@H]1[C@H]2C(=O)O[C@H](c3ccccc3)[C@H](c3ccccc3)N2[C@H](c2ccc(O)cc2)[C@@]12C(=O)Nc1ccc(C#CC3(O)CCCCCC3)cc12	0.516
C=CCC(OC(C)=O)[C@@H]1[C@@H](N(Cc2ccc(-c3cccc(C(F)(F)F)c3)o2)C(=O)Cc2ccc(F)cc2)c2cc(OCCCO)ccc2N1C(=O)c1ccc2ccccc2n1 (some centres undefined)	0.587
CO[C@H]1O[C@H](CO)[C@@H](OC(=O)Nc2ccc(C(F)(F)F)cc2)[C@H](OC(=O)Nc2ccccc2-c2ccccc2)[C@@H]1OC(=O)Nc1ccccc1-c1ccccc1	-2.28
CCCCC(=C=CC[C@H](O)c1ccc(OCCO)cc1)C[C@H](O)c1ccccn1	-0.593
NC(=O)[C@@]1(CCS(=O)(=O)c2ccccc2)COC(c2ccc(OCCCO)cc2)=N1	0.605
CC(=O)NCCCC[C@@H]1NC(=O)[C@@H]2C[C@H](C(=O)NCCCCCC[N+](C)(C)C)[C@H](c3ccc(O)cc3)N2C1=O	1.12
O=C1C2C=CC(C(O)c3cccc(O)c3)N(Nc3ccccc3F)C2C(=O)N1c1ccccc1 (centres undefined)	-1.33
COCCOC(=O)N1C(=O)[C@@]2(c3cc(C#CCCO)ccc31)[C@H](C(=O)N1CCN(c3ncccn3)CC1)[C@H]1C(=O)O[C@H](c3ccccc3)[C@H](c3ccccc3)N1[C@@H]2c1ccc(O)cc1	-0.278
COc1cccc(OC)c1C(=O)O[C@H]1[C@@H]2OC(=O)[C@H](Cc3cccc(Br)c3)C/C=C/C[C@@H](Cc3cccc(Br)c3)C(=O)O[C@H]2[C@@H](OC)O[C@@H]1CO	-0.545
COc1ccc([Si](C)(C)[C@@H]2[C@@H](CCO)O[C@]3(C(=O)N(Cc4ccccc4)c4ccc(N5C(=O)c6ccccc6Oc6ccccc65)cc43)[C@H]2C)cc1	-0.119
CC(C)CNC(=O)[C@@H]1c2ccccc2C(=O)N(CC23CC4CC(CC(C4)C2)C3)[C@H]1c1ccc(CO)cc1	-2.11
C=C(COC)/C(=C/C[C@H](OC(=O)c1ccncc1)c1cccc(OCCO)c1)c1cnc2ccccc2c1	-2.72
CN1C(=O)C2C=CC(C(O)c3ccc(-c4ccccc4)s3)N(Nc3ccccc3)C2C1=O (centres undefined)	1.23
COc1ccc(NC(=O)O[C@H]2[C@H](OC(=O)Nc3ccc4c(c3)OCO4)[C@H](OC(=O)Nc3ccc4c(c3)OCO4)[C@@H](OC)O[C@@H]2CO)cc1	-2.24
C=CCOC(=O)[C@H]1[C@@H]2C(=O)O[C@@H](c3ccccc3)[C@@H](c3ccccc3)N2[C@@H](c2ccc(OCCOC(=O)[C@H]3C[C@H]4C(=O)NCC(=O)N4[C@H]3c3ccc(O)cc3)cc2)[C@]12C(=O)Nc1ccc(I)cc12	-1.83

Structure (SMILES)	z-score
COCCOC(=O)N1C(=O)[C@@]2(c3cc(C#CC4=CCCCC4)ccc31)[C@H](C(=O)N1CCN(c3ncccn3)CC1)[C@H]1C(=O)O[C@H](c3ccccc3)[C@H](c3ccccc3)N1[C@@H]2c1ccccc1OCCO	-2.32
C=C(COC)C(=O)CC[C@@H](OC(C)=O)c1ccc(OCCO)cc1	-0.964
O=C1C2C=CC(C(O)c3ccc([N+](=O)[O-])cc3)N(Nc3ccccc3)C2C(=O)N1c1ccccc1 (centres undefined)	0.45
COCCCNC(=O)[C@@H]1c2ccccc2C(=O)N(C2CCCCC2)[C@H]1c1ccc(CO)cc1	-1.76
C=CCN1C(=O)[C@]2(O[C@H](CCO)[C@@H]([Si](C)(C)c3ccc(OC)cc3)[C@@H]2C)c2ccccc21	-2.31
C=CCC(OC(C)=O)[C@@H]1[C@@H](N(Cc2cc3ccccc3o2)C(=O)Cc2ccc(OC)cc2)c2cc(OCCCO)ccc2N1C(=O)Cc1ccc2ccccc2c1 (some centres undefined)	-2.15
CCOC(=O)C1=CCC(c2cc3ccccc3[nH]2)N(S(=O)(=O)c2ccccc2[N+](=O)[O-])C1 (centres undefined)	-0.65
COCC1=C([C@H](O)CCc2ccccc2)[C@H](CO)n2c(=O)n(-c3ccccc3)c(=O)n2C1	0.0736
C=CCC(OC(C)=O)[C@@H]1[C@@H](N(Cc2ccc(-c3ccccc3)cc2)C(=O)c2cccc3ccccc23)c2cc(OCCCO)ccc2N1C(=O)c1ccc2ccccc2c1 (some centres undefined)	-1.76
Cc1ccc(S[C@]2(C(=O)NCCN3CCOCC3)CC(=O)N(C3CCCCC3)[C@@H]2c2ccc(CO)cc2I)cc1	-1.92
CCOC(=O)C[C@H]1[C@H](OC(=O)c2cc3ccccc3oc2=O)[C@@H](NC(=O)C2CCCCC2)c2cc(OCCCO)ccc2N1C(=O)Cc1ccc(OC)cc1	-0.565
CC(=O)n1cc(C(O)C2C=CC3C(=O)N(c4ccccc4)C(=O)C3N2Nc2ccccc2F)c2ccccc21 (centres undefined)	-0.153
NC(=O)NCC#Cc1ccc2c(c1)[C@]1(C(=O)N2)[C@H](C(=O)Nc2nc3ccccc3s2)[C@H]2C(=O)O[C@H](c3ccccc3)[C@H](c3ccccc3)N2[C@@H]1c1ccc(OCCO)cc1	-0.245
[N-]=[N+]=Nc1ccccc1[C@@H]1OC(c2ccc(OCCCO)cc2)=N[C@]1(Cc1ccccc1)C(N)=O	-2.06
NC(=O)NCC#Cc1ccc2c(c1)[C@]1(C(=O)N2)[C@H](C(=O)N2CCCCCCC2)[C@H]2C(=O)O[C@H](c3ccccc3)[C@H](c3ccccc3)N2[C@@H]1c1ccc(O)cc1	0.285
COC(=O)C1=CC(CCCO)=CC(C2CC2)N(Cc2cccc(OC(F)(F)F)c2)C=C1C(=O)OC (centres undefined)	-1.37
COCCOC(=O)N1C(=O)[C@@]2(c3cc(C#CC4(O)CCCCCC4)ccc31)[C@H](c1ccc(OCCO)cc1)N1[C@H](c3ccccc3)[C@H](c3ccccc3)OC(=O)[C@H]1[C@@H]2C(=O)N1CCCCCCC1	-2.43
